Hits are enriched below; roughly 0.74% of the tested compounds scored in any of these assays.
APE1 inh-1: blocks human APE1 abasic DNA cleavage. P27695. recombinant APE1, TAMRA/BHQ-2 abasic DNA cleavage fluorescence. Potency, µM (highest dose often 65.8 µM), for the others: top-dose activity change, negative = inhibition, usual class: inhibitors. 0.35% of 350,000 active. AID 2517;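 also: plate controls were vehicle for no effect and reference inhibitor for full effect; nearly all actives have a fitted effect of over 55% in size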
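Enzyme (0.75 nM final) and test compound are incubated 15 min at room temperature before adding 50 nM quenched THF abasic-site duplex. Cleavage dequenches TAMRA, followed at 525/598 nm over three reads one minute apart.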
BLM inh: blocks DNA unwinding by human BLM helicase. P54132. recombinant BLM DNA unwinding, fluorescence dequenching. Potency, µM (series often up to 56.1 µM), for inactives: at the highest dose activity change, negative = inhibition, usual class: inhibitors. 0.2% of 350,000 active. AID 2528;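 also: plate controls were vehicle for no effect and no enzyme for full effect; nearly all actives have a fitted effect of over 35% in size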
FEN1 inhibitor: inhibitors of human flap endonuclease 1; P39748; Recombinant FEN1 flap cleavage, fluorescence, 15 min; Potency, µM (titrated, usually from 114 µM), without a hit: top-dose activity change, negative = inhibition, usual class: inhibitors; 0.35% of 390,000 active; AID 588795; also: nearly all actives have a fitted effect of over 65% in size
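Concentration–response screening of FEN1 (10 nM): 15 min compound preincubation at room temperature, reaction started with 50 nM substrate and read at 0 and 15 min. Corrected, normalized data were fitted by a four-parameter Hill equation.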
RECQ1 inh: inhibitors of human RECQ1 DNA helicase; RECQ1 DNA unwinding, red fluorescence kinetic read; Potency, µM (highest dose often 57.3 µM), for the others: top-dose activity, negative = inhibition, most hits filed as inhibitors; 0.54% of 240,000 active;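 also: plate controls were vehicle for no effect and no enzyme for full effect; nearly all actives have a fitted effect of over 30% in size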
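50 nM RECQ1T1 preincubated 15 min with compound in Tris pH 8.0 buffer with MgCl2, DTT, Tween-20 and 2.5 ug/ml poly(dI-dC); started with 200 nM TAMRA/BHQ-2 forked duplex and 2 mM ATP. Unwinding read as fluorescence (525/598 nm), two reads 2 h apart.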
PGK inhibitor: blocks T. brucei phosphoglycerate kinase; P07378; PGK/GAPDH coupled, Kinase-Glo luminescence, 60 min; Potency, µM (series often up to 57.5 µM), for inactives: at the top dose activity change, negative = inhibition, hits mostly inhibitors; 0.043% of 380,000 active; AID 602233; also: nearly all actives have a fitted effect of over 60% in size
Target sequence (P07378 whole entry, looked up): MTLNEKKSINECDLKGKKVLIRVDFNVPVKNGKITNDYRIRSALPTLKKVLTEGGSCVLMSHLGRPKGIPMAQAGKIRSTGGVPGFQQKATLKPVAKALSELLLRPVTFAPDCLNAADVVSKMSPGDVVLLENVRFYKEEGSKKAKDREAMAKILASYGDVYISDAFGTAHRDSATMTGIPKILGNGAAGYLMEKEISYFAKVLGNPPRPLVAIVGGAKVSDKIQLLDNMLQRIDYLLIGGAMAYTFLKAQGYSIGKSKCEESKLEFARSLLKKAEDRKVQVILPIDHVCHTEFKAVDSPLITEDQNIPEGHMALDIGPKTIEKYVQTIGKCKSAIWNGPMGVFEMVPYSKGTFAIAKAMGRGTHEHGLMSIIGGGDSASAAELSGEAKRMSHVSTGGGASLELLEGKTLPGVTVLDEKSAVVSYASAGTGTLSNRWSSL
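Luminescent ATP detection (Kinase-Glo Plus) follows a 60-minute room-temperature incubation, with wells lacking PGK as controls. Buffer: 100 mM TEA (pH 7.6), 5 mM MgCl2, 0.01% Tween-20. Coupling enzyme GAPDH (100 nM final) supplies unstable 1,3-BPG in-well.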
APE1 dye cs: DNA dye displacement counter-screen activity. shares compounds with APE1 inh-1. Potency, µM (series often up to 28.5 µM), without a hit: at the highest dose activity change, negative = inhibition, hits mostly inhibitors. DNA fluorescent dye displacement counterscreen, fluorescence. AID 2564. 7% of 480 active;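 also: loss of thiazole orange fluorescence as the dye is displaced from duplex DNA; 0% = ThO with dsDNA and no compound and -100% = ThO without dsDNA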
EndoIV counter: Endo IV (E. coli) inhibition counter-screen | shares compounds with APE1 inh-1 | 4% of 560 active | AID 2565 | Potency, µM (series often up to 27.1 µM), without a hit: at the highest dose activity change, negative = inhibition, actives largely listed as inhibitors | E. coli Endo IV, fluorogenic AP-site DNA cleavage;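 also: plate controls were uninhibited enzyme wells for no effect and no enzyme buffer wells for full effect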
APE1 inh-2: confirmation of inhibitors of human APE1 endonuclease; shares compounds with APE1 inh-1; 44% of 750 active; AID 2572; Potency, µM (series often up to 57.1 µM), without a hit: top-dose activity change, negative = inhibition, most hits filed as inhibitors; purified APE1, fluorogenic abasic-site DNA cleavage; also: nearly all actives have a fitted effect of over 30% in size
APE1 FP: displaces DNA from human APE1 in FP assay | 7% of 480 active | Potency, µM (top dose mostly 28.5 µM), for the others: at the highest dose activity, negative = inhibition, actives largely listed as inhibitors | shares compounds with APE1 inh-1 | APE1 binding to TAMRA-labelled double-stranded DNA, fluorescence polarization displacement
An asterisk follows results filed as active; [ ] = dose if it differs, or a comment. Calls follow the shape of the dose curve; as a rule, active = well fitted curve in the direction sought with a large enough effect; inconclusive = small, poorly fitted or top-dose-only effect, or another doubt; inactive = no such curve, though single readings can be large; an effect the other way counts as inactive or inconclusive. Unless noted, % is scaled to controls: 0 for no effect and ±100 for the full control effect; potency is read from the fitted curve at half-maximal effect.

Results for CCOCCCNC(=O)c1c[nH]c2ccc(S(=O)(=O)N(C)c3ccc(Cl)cc3F)cc2c1=O ?
BLM inh: -5%; FEN1 inhibitor: 2%; PGK inhibitor: 1%

How did CCOc1ccccc1-n1nnnc1SCC(=O)NC(=O)NCc1ccco1 do in these assays?
APE1 inh-1: 28µM*; BLM inh: -21%; FEN1 inhibitor: 7%; RECQ1 inh: -29%; PGK inhibitor: -11%; APE1 dye cs: inconclusive; EndoIV counter: -5%; APE1 inh-2: inconclusive; APE1 FP: inconclusive

How did COc1ccc(S(=O)(=O)N2CCOCC2)cc1NC(=O)c1cccc(-n2cccc2)c1 do in these assays?
APE1 inh-1: inconclusive; FEN1 inhibitor: -16%; PGK inhibitor: -14%

How did COc1cccc(OC)c1C(=O)NC(=O)NNc1cc(C(F)(F)F)cc(C)n1 do in these assays?
APE1 inh-1: 4%; BLM inh: -1%; FEN1 inhibitor: 16%; PGK inhibitor: inactive

Results for Cc1nc(CC(=O)N/N=C/c2ccc(OCC(=O)O)cc2)cs1 ?
APE1 inh-1: -6%; BLM inh: 1%; FEN1 inhibitor: 41%; RECQ1 inh: inactive; PGK inhibitor: inactive

What do the screens show for `COc1ccc(/C=N/NC(=O)COc2cccc3cccnc23)cc1OC`?
APE1 inh-1: -2%; BLM inh: 30%; FEN1 inhibitor: -15%; RECQ1 inh: -8%; PGK inhibitor: -8%; APE1 inh-2: inconclusive

How did COc1cc(O)cc2cc3c(c(O)c12)C(=O)CC(C)(O)O3 (stereo not given) do in these assays?
APE1 inh-1: inconclusive; BLM inh: -18%; FEN1 inhibitor: inconclusive; RECQ1 inh: -7%; PGK inhibitor: -5%; APE1 dye cs: 19%; EndoIV counter: 5%; APE1 inh-2: 14µM*; APE1 FP: inconclusive

What do the screens show for `CC1(CC(=O)N/N=C/c2cc([N+](=O)[O-])c(O)cc2O)OCCO1`?
APE1 inh-1: 14µM*; BLM inh: -10%; FEN1 inhibitor: -32%; RECQ1 inh: -27%; PGK inhibitor: -13%; APE1 dye cs: inconclusive; EndoIV counter: -4%; APE1 inh-2: 13µM*; APE1 FP: inconclusive

What do the screens show for `COc1ccc(Cc2nc(C(=O)Nc3ccc(Cl)cc3)cs2)cc1`?
APE1 inh-1: -2%; BLM inh: -7%; FEN1 inhibitor: -19%; RECQ1 inh: -10%; PGK inhibitor: -4%

What do the screens show for `Cc1c(O)cc2c(c1O)C(=O)CC(c1ccc(O)cc1)O2` (stereo not given)?
APE1 inh-1: 1.6µM*; BLM inh: -25%; FEN1 inhibitor: inconclusive; RECQ1 inh: 25µM*; PGK inhibitor: -26%; APE1 dye cs: -11%; EndoIV counter: -3%; APE1 inh-2: 4.5µM*; APE1 FP: inconclusive

Results for CC[C@@H](C)CCCCC(=O)N[C@H](CCN)C(=O)N[C@@H](C(=O)N[C@H](CCN)C(=O)N[C@@H]1CCNC(=O)C([C@@H](C)O)NC(=O)[C@@H](CCN)NC(=O)[C@@H](CCN)NC(=O)[C@@H](CC(C)C)NC(=O)[C@@H](Cc2ccccc2)NC(=O)[C@@H](CCN)NC1=O)[C@@H](C)O (stereo not given in full) ?
APE1 inh-1: 5%

How did Cc1coc2cc3oc(=O)c(CC(=O)NCc4ccc(F)cc4)c(C)c3cc12 do in these assays?
BLM inh: -2%; FEN1 inhibitor: 9%; PGK inhibitor: inactive

Assay outcomes: PubChem, National Center for Advancing Translational Sciences (NCATS)
